Outcome and AC50 data for 27 compounds are collected here from PubChem BioAssay (EPA / NIEHS).

Activity calls are given as the source filed them. The calls were made as follows: active = hit-call score of the fitted dose curve at least 0.9, where 1 is the maximum; inactive = score below 0.9.

Read-out in this experiment: Interferon-gamma inducible Protein 10 (IP10), CXCL10 (gene 3627)
Briefly: BSK_KF3CT_IP10: BioMAP Diversity Plus: KF3CT Assay for Interferon-gamma inducible Protein 10 (IP10) Biomarker Activity (AID 2283068). The conditions noted are these: primary human keratinocytes with fibroblasts; actives raise or lower the signal. Summed up: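 In a primary skin co-culture of keratinocytes and fibroblasts, IP-10 is quantified by ELISA at 24 h after dosing. SRB staining of parallel wells monitors overt toxicity. Curves are fitted both directions against DMSO.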
In the case of `OCc1c[nH]c2ccccc12`, the outcome was inactive.
Regarding `c1ccc2cc3ccccc3cc2c1`, the outcome was inactive.
The term AC50 denotes the concentration giving half of the maximal activity seen. In the case of `COc1cc(C(C)C)c2c(c1)S(=O)(=O)N(COc1cc(=O)n3cccc(OCCN4CCCCC4)c3n1)C2=O`, the AC50 is 7.22 µM (active).
With `O=S(=O)(O)CCC(F)(F)C(F)(F)C(F)(F)C(F)(F)C(F)(F)C(F)(F)F`, the result was inactive.
In the case of `Cc1nccn1-c1ccc(Sc2cccc(C3(C(N)=O)CCOCC3)c2)cc1`, the outcome was inactive.
For the compound `CC(C)CC(C)O` (configuration not stated), the result was inactive.
Same read-out and setting: the value for `NC(=O)NN=Cc1ccc([N+](=O)[O-])o1` was “inactive”; that for `c1ccc(C(O[C@@H]2CCCN(CCc3ccc4c(c3)OCO4)C2)c2ccccc2)cc1` was “inactive”.
Same read-out and setting: the result for `CCCCOC(=O)c1ccccc1` reads “inactive”; that for `FC(F)(F)C(F)(F)C(F)(F)C(F)(F)C(F)(F)C(F)(F)I`, “inactive”.
Still for that read-out and setting: the result for `NC(=O)N1c2ccccc2C=Cc2ccccc21` reads “inactive”.
For `Cc1nc(-c2ccccn2)ncc1C(=O)Nn1cc(C)c2cc(F)ccc21`, the result was inactive.
Take `O=C(O)[C@H](O)[C@@H](O)C(=O)O`: the outcome was inactive.
The same measure, in the same setting: the value for `Cc1cccc(O)c1C` was “inactive”; that for `C[Si](C)(C)C(F)(F)C(F)(F)C(F)(F)F` was “inactive”.
Still for that read-out and setting: the value for `CCOC(N)=O` was “inactive”.
Regarding `OC[C@H]1O[C@@H]2O[C@H]3[C@H](O)[C@@H](O)[C@@H](O[C@H]4[C@H](O)[C@@H](O)[C@@H](O[C@H]5[C@H](O)[C@@H](O)[C@@H](O[C@H]6[C@H](O)[C@@H](O)[C@@H](O[C@H]7[C@H](O)[C@@H](O)[C@@H](O[C@H]1[C@H](O)[C@H]2O)O[C@@H]7CO)O[C@@H]6CO)O[C@@H]5CO)O[C@@H]4CO)O[C@@H]3CO`, the outcome was inactive.
With `COc1cc2c(c(OC)c1OC)-c1ccc(OC)c(=O)cc1[C@@H](NC(C)=O)CC2`, the outcome was inactive.
In the case of `OCCC(F)(F)C(F)(F)C(F)(F)C(F)(F)F`, the result was inactive.
Same read-out and setting: the value for `O=C(O)c1cccc(C(=O)O)c1` was “inactive”; that for `CNC(C)=O` was “inactive”; that for `CCCCCCCC1CCC(=O)O1` (configuration not stated) was “inactive”.
On the same count and under the same terms, the value for `O=C1CN(N=Cc2ccc([N+](=O)[O-])o2)C(=O)N1` was “inactive”.
Same read-out and setting: the result for `COS(C)(=O)=O` reads “inactive”; that for `S=P(N1CC1)(N1CC1)N1CC1`, “inactive”; that for `C[C@@H](Oc1ccc(CNC(=O)c2cccnc2Oc2ccc3c(c2)OCO3)c(F)c1)C(=O)O`, “inactive”.
Consider `O=c1[nH]cnc2c1ncn2[C@H]1CC[C@@H](CO)O1`, for which the result was inactive.
